# According to the supplement of paper PMC10849652:
# About 7,900 targets were measured; listed, in parts, are those with a hit and a random draw of the rest. About 0.6% of all pairs of compound and target were hits. Values without a mark were called inactive.
# Legend:
# Experiment in all cases: log2 fold change, soluble protein after heating vs DMSO (PISA); higher = thermal stabilisation; K562 cells, 10 uM, 30 min; active = over 0.2 and 3.5 SD of the protein, either way, in both replicates (recomputed)
# erlotinib = compound: C#Cc1cccc(Nc2ncnc3cc(OCCOC)c(OCCOC)cc23)c1 [erlotinib]
# In short: (§1)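 K562 cells at 2×10^6 cells/mL were given 10 μM compound for 30 min. Aliquots then went through 3 min of heating across 48°C-58°C, were pooled, and were extracted in PBS with 0.5% NP-40 at 4°C, and the supernatant after 21,000xg for 90 min was quantified by TMTpro 16plex LC-MS/MS with channel sums equalised. Thermal stability relative to control samples, from duplicates, is given as log2 fold change.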
# [1] = compound: C/C(=N\NC(=O)C1=CC(=CC=C1)S(=O)(=O)N2CCOCC2)/C3=C(C=CC(=C3)Cl)O
# In short: as §1
# [2] = compound: C1=CC(=C(C=C1Cl)C2=NC3=NC=CN=C3C(=N2)NC4=CC=NC=C4)F
# In short: as §1
# [3] = compound: C1=CC(=CC=C1C2=NC3=C(N2)C=C(C=C3)C(=O)N)OC4=CC=C(C=C4)Cl
# In short: as §1
# [4] = compound: C1=CC2=C(C=CC(=C2)/C=C\3/C(=O)NC(=NCC4=CC=CS4)S3)N=C1
# In short: as §1
# [5] = compound: C1=CC2=NC=CN=C2C=C1/C=C/3\C(=O)NC(=O)S3
# In short: as §1
# [6] = compound: C1=CC=C(C=C1)C2=NC(=C(N2)C3=CC=NC=C3)C4=CC(=C(C=C4)Cl)O
# In short: as §1
# [7] = compound: C1=CC=C2C(=C1)C3=NNC4=CC=CC(=C43)C2=O
# In short: as §1
# [8] = compound: C1CCN(C1)C(=O)NC2=CC=CC(=C2)NC3=NC=C(C(=N3)NCCC4=CN=CN4)Br
# In short: as §1
# [9] = compound: C1CN(CCC1(CC2=CC=C(C=C2)Cl)N)C3=NC=NC4=C3C=CN4
# In short: as §1
# Chain of UniProt Q9Y680 (Q9Y680 whole entry, looked up): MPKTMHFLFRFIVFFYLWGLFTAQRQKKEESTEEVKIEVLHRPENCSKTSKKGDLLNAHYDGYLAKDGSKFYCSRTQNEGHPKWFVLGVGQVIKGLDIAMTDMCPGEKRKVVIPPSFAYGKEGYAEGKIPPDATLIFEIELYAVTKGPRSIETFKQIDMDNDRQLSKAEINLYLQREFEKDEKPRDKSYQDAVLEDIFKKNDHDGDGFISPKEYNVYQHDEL
# Chain of UniProt Q1KMD3 (Q1KMD3 whole entry, looked up): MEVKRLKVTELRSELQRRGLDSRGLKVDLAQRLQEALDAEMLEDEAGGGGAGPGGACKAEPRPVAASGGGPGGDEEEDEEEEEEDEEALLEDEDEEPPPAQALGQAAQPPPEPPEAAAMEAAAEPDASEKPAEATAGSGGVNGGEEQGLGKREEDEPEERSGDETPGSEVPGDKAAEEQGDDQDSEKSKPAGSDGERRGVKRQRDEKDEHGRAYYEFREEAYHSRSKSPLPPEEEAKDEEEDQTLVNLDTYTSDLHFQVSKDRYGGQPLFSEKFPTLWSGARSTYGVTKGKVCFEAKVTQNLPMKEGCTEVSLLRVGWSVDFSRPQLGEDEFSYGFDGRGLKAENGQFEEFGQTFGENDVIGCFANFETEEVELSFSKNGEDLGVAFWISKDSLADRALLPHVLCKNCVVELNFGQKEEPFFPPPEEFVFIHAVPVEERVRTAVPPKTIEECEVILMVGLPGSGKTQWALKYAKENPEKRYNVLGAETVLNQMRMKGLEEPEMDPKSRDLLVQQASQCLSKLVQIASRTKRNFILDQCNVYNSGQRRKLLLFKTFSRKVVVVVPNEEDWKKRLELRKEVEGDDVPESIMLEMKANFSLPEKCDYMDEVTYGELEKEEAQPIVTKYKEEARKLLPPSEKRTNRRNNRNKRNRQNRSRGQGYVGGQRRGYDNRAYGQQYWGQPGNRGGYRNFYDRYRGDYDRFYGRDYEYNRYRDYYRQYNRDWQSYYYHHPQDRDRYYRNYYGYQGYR
# Chain of UniProt Q00403 (Q00403 whole entry, looked up): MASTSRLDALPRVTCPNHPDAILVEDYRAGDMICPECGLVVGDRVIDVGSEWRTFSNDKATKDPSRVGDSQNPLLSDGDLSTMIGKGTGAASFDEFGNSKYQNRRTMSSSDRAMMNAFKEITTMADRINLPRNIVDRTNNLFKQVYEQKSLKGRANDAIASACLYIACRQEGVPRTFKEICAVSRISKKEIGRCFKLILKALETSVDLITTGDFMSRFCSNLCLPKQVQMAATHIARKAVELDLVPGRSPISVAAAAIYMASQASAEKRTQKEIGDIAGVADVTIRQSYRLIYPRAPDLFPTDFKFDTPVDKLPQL
# Chain of UniProt Q01628 (Q01628 whole entry, looked up): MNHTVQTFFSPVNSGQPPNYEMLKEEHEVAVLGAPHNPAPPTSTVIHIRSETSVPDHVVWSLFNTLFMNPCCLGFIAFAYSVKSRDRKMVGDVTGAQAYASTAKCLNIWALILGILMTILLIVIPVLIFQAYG
# Chain of UniProt P13807 (P13807 whole entry, looked up): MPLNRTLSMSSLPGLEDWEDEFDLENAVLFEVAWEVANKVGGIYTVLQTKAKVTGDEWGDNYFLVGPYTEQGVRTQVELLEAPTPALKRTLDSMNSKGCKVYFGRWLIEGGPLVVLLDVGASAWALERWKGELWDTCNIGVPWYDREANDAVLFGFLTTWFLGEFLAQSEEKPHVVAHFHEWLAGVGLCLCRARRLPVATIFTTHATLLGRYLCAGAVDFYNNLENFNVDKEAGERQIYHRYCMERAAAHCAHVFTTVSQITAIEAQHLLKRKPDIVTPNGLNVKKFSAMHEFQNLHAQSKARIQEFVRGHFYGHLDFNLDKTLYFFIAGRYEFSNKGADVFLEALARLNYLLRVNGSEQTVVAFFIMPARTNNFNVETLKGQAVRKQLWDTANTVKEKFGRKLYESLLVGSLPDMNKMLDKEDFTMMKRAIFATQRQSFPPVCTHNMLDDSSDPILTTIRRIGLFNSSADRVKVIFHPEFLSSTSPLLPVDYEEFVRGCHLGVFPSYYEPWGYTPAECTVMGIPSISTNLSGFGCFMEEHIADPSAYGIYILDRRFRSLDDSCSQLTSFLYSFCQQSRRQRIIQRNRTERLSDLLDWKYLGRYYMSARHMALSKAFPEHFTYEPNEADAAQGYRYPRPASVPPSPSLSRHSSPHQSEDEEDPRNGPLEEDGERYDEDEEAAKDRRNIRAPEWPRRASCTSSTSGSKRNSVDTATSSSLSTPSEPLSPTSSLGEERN
# Chain of UniProt P52789 (P52789 whole entry, looked up): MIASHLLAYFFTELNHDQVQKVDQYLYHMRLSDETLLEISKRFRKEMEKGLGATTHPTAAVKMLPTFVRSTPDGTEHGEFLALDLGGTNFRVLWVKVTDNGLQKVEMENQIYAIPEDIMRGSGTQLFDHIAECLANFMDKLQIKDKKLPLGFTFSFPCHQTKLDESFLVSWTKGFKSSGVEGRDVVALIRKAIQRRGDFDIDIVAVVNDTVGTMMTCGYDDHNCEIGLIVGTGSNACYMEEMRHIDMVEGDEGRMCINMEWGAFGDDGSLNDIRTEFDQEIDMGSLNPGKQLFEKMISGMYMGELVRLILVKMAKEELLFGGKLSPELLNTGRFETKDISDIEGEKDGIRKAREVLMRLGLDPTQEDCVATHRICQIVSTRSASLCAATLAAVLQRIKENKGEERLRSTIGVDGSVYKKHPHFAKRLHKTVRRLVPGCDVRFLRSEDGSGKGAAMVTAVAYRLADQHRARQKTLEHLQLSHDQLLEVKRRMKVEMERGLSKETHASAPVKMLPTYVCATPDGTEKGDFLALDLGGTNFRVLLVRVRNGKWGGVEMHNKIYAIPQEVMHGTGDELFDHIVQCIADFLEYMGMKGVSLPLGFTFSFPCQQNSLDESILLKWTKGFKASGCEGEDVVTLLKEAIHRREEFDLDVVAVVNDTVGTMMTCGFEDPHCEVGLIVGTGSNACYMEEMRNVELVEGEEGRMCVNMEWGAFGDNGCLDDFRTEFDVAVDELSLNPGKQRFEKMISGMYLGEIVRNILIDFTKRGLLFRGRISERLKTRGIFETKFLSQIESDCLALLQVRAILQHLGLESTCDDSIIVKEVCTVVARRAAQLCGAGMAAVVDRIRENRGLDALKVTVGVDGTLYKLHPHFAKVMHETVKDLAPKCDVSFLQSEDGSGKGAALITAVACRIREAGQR
# Chain of UniProt Q8NB37 (Q8NB37 whole entry, looked up): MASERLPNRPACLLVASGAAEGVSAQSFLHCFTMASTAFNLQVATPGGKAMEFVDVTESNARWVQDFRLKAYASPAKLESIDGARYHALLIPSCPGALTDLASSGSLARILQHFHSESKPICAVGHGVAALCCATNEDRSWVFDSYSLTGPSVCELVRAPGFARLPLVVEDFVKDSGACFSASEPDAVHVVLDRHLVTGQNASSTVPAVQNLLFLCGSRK
# Chain of UniProt O43427 (O43427 whole entry, looked up): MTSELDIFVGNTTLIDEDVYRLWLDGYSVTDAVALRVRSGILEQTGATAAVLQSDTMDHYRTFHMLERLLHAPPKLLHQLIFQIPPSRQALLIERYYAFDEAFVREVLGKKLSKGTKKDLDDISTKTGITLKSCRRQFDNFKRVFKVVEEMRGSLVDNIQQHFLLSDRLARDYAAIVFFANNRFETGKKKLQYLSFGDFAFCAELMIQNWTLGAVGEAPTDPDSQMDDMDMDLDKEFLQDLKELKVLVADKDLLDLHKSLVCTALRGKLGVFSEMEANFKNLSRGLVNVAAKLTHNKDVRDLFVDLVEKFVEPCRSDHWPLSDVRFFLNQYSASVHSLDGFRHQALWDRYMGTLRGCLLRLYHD
# Chain of UniProt P09105 (P09105 whole entry, looked up): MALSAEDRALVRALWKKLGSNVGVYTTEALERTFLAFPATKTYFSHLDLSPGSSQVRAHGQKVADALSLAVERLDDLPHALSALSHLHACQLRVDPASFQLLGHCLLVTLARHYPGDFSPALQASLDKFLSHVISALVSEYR
# Chain of UniProt O15117 (O15117 whole entry, looked up): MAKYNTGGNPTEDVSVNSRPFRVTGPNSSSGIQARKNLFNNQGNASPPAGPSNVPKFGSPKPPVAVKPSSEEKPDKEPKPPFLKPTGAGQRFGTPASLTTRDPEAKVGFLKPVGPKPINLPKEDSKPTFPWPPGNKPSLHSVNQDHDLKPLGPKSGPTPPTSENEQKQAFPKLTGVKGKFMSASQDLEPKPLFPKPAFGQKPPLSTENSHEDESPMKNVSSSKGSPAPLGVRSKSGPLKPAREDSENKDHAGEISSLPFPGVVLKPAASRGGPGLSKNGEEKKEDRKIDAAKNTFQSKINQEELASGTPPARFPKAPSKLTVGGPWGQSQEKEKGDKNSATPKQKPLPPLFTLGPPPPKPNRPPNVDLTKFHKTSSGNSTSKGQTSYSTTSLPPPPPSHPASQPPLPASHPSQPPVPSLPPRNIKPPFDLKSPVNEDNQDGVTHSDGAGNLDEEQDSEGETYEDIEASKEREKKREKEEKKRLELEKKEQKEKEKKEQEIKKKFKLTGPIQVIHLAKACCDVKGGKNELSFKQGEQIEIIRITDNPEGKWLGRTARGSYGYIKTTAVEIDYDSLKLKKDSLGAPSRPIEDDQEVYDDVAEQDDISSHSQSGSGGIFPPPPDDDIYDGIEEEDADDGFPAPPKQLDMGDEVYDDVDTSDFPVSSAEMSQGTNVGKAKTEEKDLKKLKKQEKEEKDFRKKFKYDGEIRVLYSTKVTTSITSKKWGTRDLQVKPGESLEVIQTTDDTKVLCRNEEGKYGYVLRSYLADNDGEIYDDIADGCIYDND
# Chain of UniProt Q53GQ0 (Q53GQ0 whole entry, looked up): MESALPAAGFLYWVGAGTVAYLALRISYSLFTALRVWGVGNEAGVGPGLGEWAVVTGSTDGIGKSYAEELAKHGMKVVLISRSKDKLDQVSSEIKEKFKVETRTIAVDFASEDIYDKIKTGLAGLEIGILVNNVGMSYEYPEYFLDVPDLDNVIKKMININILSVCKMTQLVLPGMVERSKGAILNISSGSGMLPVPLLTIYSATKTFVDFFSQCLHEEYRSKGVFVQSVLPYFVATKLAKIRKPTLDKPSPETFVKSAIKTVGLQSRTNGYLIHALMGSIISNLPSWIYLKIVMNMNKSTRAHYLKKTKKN
Target,log2 fold change (erlotinib),log2 fold change [1],log2 fold change [2],log2 fold change [3],log2 fold change [4],log2 fold change [5],log2 fold change [6],log2 fold change [7],log2 fold change [8],log2 fold change [9]
FYB1 isoform 3 (UniProt O15117),0.019,0.032,-0.02,-0.01,0.057,0.006,0.014,-0.08,-0.041,0
GCDH (UniProt Q92947),0.016,-0.078,0.045,-0.273 (active),0.081,-0.011,0.082,0.048,-0.011,0.039
HDAC1 (UniProt Q13547),1.14 (active),0.015,0.011,-0.01,0.16,0.004,0.021,-0.055,-0.004,-0.018
GNB2 (UniProt P62879),0.003,0.079,-0.04,0.051,-0.016,0.007,-0.003,0.008,-0.057,-0.002
HDAC7 isoform 5 (UniProt Q8WUI4),0.025,0.057,-0.08,0.007,-0.126,-0.008,-0.037,-0.171,-0.056,0.025
GATD1 (UniProt Q8NB37),0.028,-0.006,0.111,-0.012,0.057,0.007,-0.01,0.047,-0.006,0.098
HBQ1 (UniProt P09105),-0.007,-0.021,0.33 (active),0.03,0.059,0.011,0.051,-0.021,-0.093,0.026
GTF2H3 (UniProt Q13889),-0.002,0.041,-0.115,0.051,0.027,-0.017,0.014,0.012,-0.004,0.044
HDHD2 (UniProt Q9H0R4),0.029,0,0.133,0.009,0.013,0.046,-0.015,-0.018,-0.009,0.037
GBF1 (UniProt Q92538),-0.012,0.077,-0.049,-0.022,0.075,0.028,-0.036,0.033,-0.026,-0.052
GTF2B (UniProt Q00403),0.069,0.136,0.048,-0.035,0.149,0.027,-0.033,0.01,-0.065,-0.046
HSD17B12 (UniProt Q53GQ0),0.004,0.067,0.02,0.346 (active),0.025,-0.012,0.027,0.064,-0.028,0.124
IFITM3 (UniProt Q01628),-0.093,-0.031,-0.471 (active),0.042,-0.041,0.058,0.118,-0.01,-0.016,-0.03
FKBP7 (UniProt Q9Y680),-0.027,-0.027,0.005,0.037,0,0.081,-0.037,-0.042,0.039,0.048
FMC1 (UniProt Q96HJ9),0,0.072,0.083,0.004,0.108,-0.063,0.319 (active),0.001,-0.026,-0.042
HLTF (UniProt Q14527),-0.005,0.018,0.068,0.039,0.034,-0.067,-0.009,0.044,-0.016,-0.011
GTPBP6 (UniProt O43824),-0.091,-0.017,-0.137,0.01,0.041,0.066,-0.036,-0.05,0.06,0.027
FUCA1 (UniProt P04066),0.01,0.024,0.049,-0.007,0.031,-0.004,-0.004,0.044,0.012,0.018
GOLPH3 (UniProt Q9H4A6),0.008,0.073,0.104,-0.014,0.011,0.008,0.051,-0.007,-0.101,0.043
GOPC (UniProt Q9HD26),0.016,0.051,-0.284,-0.178,-0.027,-0.147,-0.008,0.265,-0.036,0.06
HK2 (UniProt P52789),-0.068,0.037,0.051,0,0.028,-0.015,0.005,-0.017,0.009,0.023
FNTA (UniProt P49354),0.245,-0.033,0.116,-0.017,0.075,-0.009,0.051,-0.034,0.065,0.106
HNRNPUL2 (UniProt Q1KMD3),-0.054,-0.08,-0.138,-0.015,-0.057,0.012,-0.056,-0.014,0.011,-0.102
FUCA2 (UniProt Q9BTY2),-0.001,-0.03,-0.026,0.013,0.015,0.038,0.033,0.029,0.056,0.017
FIBP (UniProt O43427),0.023,0.088,0.011,-0.002,0.107,-0.023,-0.032,0.011,-0.144,0.125
GYS1 (UniProt P13807),-0.022,-0.104,-0.345,-0.066,-0.071,-0.003,-0.14,0.176,-0.021,-0.069
IFRD1 (UniProt O00458),0.226,-0.021,-0.124,-0.008,0.134,0.199,-0.013,0.068,0.042,-0.04
HMGN1 (UniProt P05114),-0.069,-0.114,-0.011,0.066,-0.114,0.045,-0.062,-0.059,0.029,-0.028
HMGN2 (UniProt P05204),-0.02,-0.01,-0.255,0.034,-0.125,-0.039,-0.052,0.059,0.011,0.019
